The source made the active and inactive calls. How the source made its calls: active means hit-call score of the fitted dose curve at least 0.9, where 1 is the maximum; inactive means score below 0.9.
Assays:
[1] = BSK_3C_SRB: Viability Assessment in the BioMAP Diversity Plus: 3C Assay (AID 2283023); details: primary human endothelial cells (HUVEC);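 further: cells read 24 h after compound dosing; fitted both ways against DMSO so a hit may be signal rise or drop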
Method in brief: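 Absorbance at 560 nm of sulforhodamine B-stained (0.1%) total protein served as a cytotoxicity readout in human umbilical vein endothelial cells, 24 h after chemical treatment. Signal was fitted bidirectionally relative to DMSO.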

[2] = read-out: Matrix Metallopeptidase 1 (MMP1), MMP1 (gene 4312); test: BSK_BE3C_MMP1: BioMAP Diversity Plus: BE3C Assay for Matrix Metallopeptidase 1 (MMP1) Biomarker Activity (AID 2283024); details: primary human bronchial epithelial cells; actives raise or lower the signal
Method in brief: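 Human primary bronchial epithelial cells (BE3C system) dosed for 24 h; MMP-1 quantified by ELISA. Bidirectional fit against DMSO; cytotoxicity tracked in parallel cultures by SRB total-protein staining.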

[3] = BSK_3C_Vis: BioMAP Diversity Plus: 3C Assay for Morphology Visualization (AID 2283025); details: primary human endothelial cells (HUVEC);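 further: fitted both ways so gain or loss versus DMSO counts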;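 on AC50: light microscopy image of cell morphology used as background control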
Method in brief: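 Human umbilical vein endothelial cell morphology was inspected by light microscopy 24 h after chemical dosing; scored bidirectionally relative to DMSO.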

[4] = read-out: Pselectin, SELP (gene 6403); test: BSK_4H_Pselectin: BioMAP Diversity Plus: 4H Assay for Pselectin Biomarker Activity (AID 2283026); details: primary human endothelial cells (HUVEC); actives raise or lower the signal
Method in brief: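 Primary human umbilical vein endothelial cells were treated 24 h, and cell-surface P-selectin was then quantified by ELISA. Bidirectional fit versus DMSO; cytotoxicity checked in parallel cultures by SRB total-protein staining.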

[5] = BSK_4H_SRB: Viability Assessment in the BioMAP Diversity Plus: 4H Assay (AID 2283027); details: primary human endothelial cells (HUVEC);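 further: cells exposed to compound for 24 h before staining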;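 on AC50: curves fitted both ways versus DMSO so AC50 may be loss or gain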
Method in brief: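 Human umbilical vein endothelial cells were dosed with chemical and, after 24 h, fixed with 10% TCA, stained with 0.1% sulforhodamine B, and read at 560 nm to give total protein as a cytotoxicity measure. Bidirectional fitting relative to DMSO control.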

[6] = BSK_BE3C_SRB: Viability Assessment in the BioMAP Diversity Plus: BE3C Assay (AID 2283028); details: primary human bronchial epithelial cells;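 on AC50: fitted both ways so AC50 may mark signal gain or loss versus DMSO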
Method in brief: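 Cells (human bronchial epithelial, primary) are treated with chemicals, and after 24 h the parallel cultures are fixed in 10% TCA. These are then stained with 0.1% SRB and read at 560 nm. Gain or loss of signal is fitted relative to DMSO.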

[7] = read-out: Thrombomodulin, THBD (gene 7056); test: BSK_3C_Thrombomodulin: BioMAP Diversity Plus: 3C Assay for Thrombomodulin Biomarker Activity (AID 2283029); details: primary human endothelial cells (HUVEC); actives raise or lower the signal
Method in brief: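 Human umbilical vein endothelial cells were exposed to chemicals for 24 h; cell-surface thrombomodulin quantified by ELISA, with bidirectional fitting against DMSO baseline.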

[8] = read-out: Urokinase-type plasminogen activator receptor (uPAR), PLAUR (gene 5329); test: BSK_4H_uPAR: BioMAP Diversity Plus: 4H Assay for Urokinase-type plasminogen activator receptor (uPAR) Biomarker Activity (AID 2283030); details: primary human endothelial cells (HUVEC); actives raise or lower the signal
Method in brief: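 Cell-surface uPAR ELISA signal, measured 24 h after dosing human umbilical vein endothelial cells, was analyzed with bidirectional fitting relative to DMSO. Parallel SRB staining of total protein tracked overt cytotoxicity.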

[9] = read-out: Vascular endothelial growth factor receptor 2 (Homo sapiens) (UniProt P35968); test: BSK_4H_VEGFRII: BioMAP Diversity Plus: 4H Assay for Vascular endothelial growth factor receptor 2 (VEGFR2) Biomarker Activity (AID 2283031); details: primary human endothelial cells (HUVEC); actives raise or lower the signal;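 on AC50: cell-surface VEGFR2 protein level quantified by ELISA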
Method in brief: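 ELISA read-out of VEGFRII in primary human umbilical vein endothelium, taken 24 h after chemical treatment. Responses are expressed relative to DMSO, with bidirectional fitting.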

[10] = read-out: Human Leukocyte Antigen - DR isotype (HLADR), HLA-DRA (gene 3122); test: BSK_BE3C_HLADR: BioMAP Diversity Plus: BE3C Assay for Human Leukocyte Antigen - DR isotype (HLADR) Biomarker Activity (AID 2283032); details: primary human bronchial epithelial cells; actives raise or lower the signal
Method in brief: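 Human primary bronchial epithelial cells (BE3C system) exposed to compound for 24 hours; cell-surface HLA-DR measured by ELISA, fitted bidirectionally relative to DMSO. Total protein by SRB in parallel cultures tracked cytotoxicity.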

Measured: AC50

CN(C)c1ccc(C(=C2C=CC(=[N+](C)C)C=C2)c2ccc(N(C)C)cc2)cc1
active: [1] 4.93 µM | [2] 0.938 µM | [3] 16 µM | [4] 0.613 µM | [5] 8.49 µM | [6] 7.72 µM | [7] 3.97 µM | [8] 1.42 µM | [9] 0.148 µM | [10] 1.28 µM

Cc1cc2c(cc1C(F)(F)F)N(C(=O)Nc1ccc(Oc3cccnc3C)nc1)CC2
active: [3] 36.6 µM | [4] 8.67 µM | [6] 15.8 µM | [7] 5.4 µM | [10] 5.03 µM
inactive: all other assays above

O=C(O)Cn1c(=O)n(Cc2ccc(Br)cc2F)c(=O)c2ccc(Cl)cc21
inactive: all assays above

NC(=O)c1nc(-c2cccc(-c3cc(F)ccc3OCC(F)(F)C(F)(F)F)c2)n[nH]1
inactive: [9]
active: [1] 31.9 µM | [2] 36.5 µM | [3] 42.3 µM | [4] 30.8 µM | [5] 35.2 µM | [6] 34.5 µM | [7] 11.7 µM | [8] 22.6 µM

O=C1O[C@H]([C@@H](O)CO)C(O)=C1O
inactive: all assays above

c1ccc2ccccc2c1
inactive: all assays above

Cc1c2ccccc2c(C)c2c1ccc1ccccc12
inactive: [6] | [7] | [9] | [10]
active: [1] 13.4 µM | [2] 20 µM | [3] 13.7 µM | [4] 14.7 µM | [5] 18.8 µM | [8] 14 µM

O=C(OCCCCCCOC(=O)c1ccccc1)c1ccccc1
inactive: all assays above

Cc1cn([C@H]2C[C@H](N=[N+]=[N-])[C@@H](CO)O2)c(=O)[nH]c1=O
inactive: all assays above

C[C@]12CC[C@@H]3c4ccc(O)cc4CC[C@H]3[C@@H]1CC[C@H]2O
active: [1] 12.4 µM | [3] 20.7 µM | [5] 9.1 µM | [8] 12.8 µM
inactive: all other assays above

CC[C@H](NC(=O)c1cc(F)ccc1NS(=O)(=O)c1cccc2cccnc12)c1ccccc1
inactive: all assays above

CN1C(=O)N(c2ccccc2Br)Cc2cnc(Nc3ccc4c(c3)OCC(CO)O4)nc21 (centres undefined)
active: [1] 20 µM | [2] 7.24 µM | [3] 20.7 µM | [4] 6.75 µM | [5] 2.02 µM | [6] 28.1 µM | [8] 3.51 µM | [10] 28.5 µM
inactive: [7] | [9]

CC[C@@H]1C[C@H](N(Cc2cc(C(F)(F)F)cc(C(F)(F)F)c2)C(C)=O)c2cc(C(F)(F)F)ccc2N1C(=O)OC(C)C
inactive: all assays above

CCCCOC(=O)c1ccc(O)cc1
inactive: all assays above

CCCCCCCCCCCO
active: [1] 31.3 µM
inactive: all other assays above

O=C=NCCCCCCN=C=O
inactive: all assays above

CCCCCCCCN(C)CCCCCCCC
inactive: all assays above

COc1cc(C(=O)NC2CCN(C)CC2)ccc1Nc1ncc2c(n1)N(C1CCCC1)CC(F)(F)C(=O)N2C
active: [1] 18.6 µM | [2] 7.76 µM | [3] 18.6 µM | [4] 3.57 µM | [5] 13.5 µM | [6] 28.2 µM | [8] 7.45 µM | [10] 21.9 µM
inactive: [7] | [9]

CCCCCCCCCC(=O)O
inactive: all assays above

Reference: PubChem BioAssay (EPA / NIEHS)
